About 3,200 (25%) of roughly 13,000 compounds showed an effect of 50% or more. Some of the results follow.
Test system: P. falciparum stage V gametocytes
Design: BacTiter-Glo ATP luminescence viability of purified stage V gametocytes in 384-well plates, per cent inhibition versus DMSO
Conditions: 48 h, 5 µM; inhibitor

Point of comparison: `CCCOc1cccc(C(=O)N[C@@H](Cc2ccccc2)[C@H](O)CNCc2ccccc2OC)c1` [TCMDC-136706], “% Inhibition” value 81.52%. Against it:
- COc1cc(NC(=O)c2c(-c3c(Cl)cccc3Cl)noc2C)c(OC)cc1Cl [TCMDC-125477] — lower, -41.77%
- CC(O)C(C)(CO)NCc1ccc2c3c(cccc13)-c1ccccc1-2 (stereo not shown) [TCMDC-138117] — lower, 15.45%
- Cc1noc(C)c1-c1ccc2c(Nc3ccc(C(F)(F)F)cc3)c(C(N)=O)cnc2c1.Cl [TCMDC-136019] — lower, 23.08%
- NC(=O)c1cnc2ccc(-c3cncs3)cc2c1Nc1ccc(F)c(Cl)c1 [TCMDC-138566] — lower, 50.74%
- Cc1ccc(O)cc1Nc1c(C(N)=O)cnc2ccc(-c3cncs3)cc12 [TCMDC-138565] — lower, 46.98%
- COc1cccc(C2(NC[C@@H](O)[C@H](Cc3ccccc3)NC(=O)c3ccccc3)CCCCC2)c1 [TCMDC-135740] — lower, 7.84%
- CC(C)CCCC(C)(C)NC[C@@H](O)[C@H](Cc1ccccc1)NC(=O)c1cccc(CCC2CC2)c1 [TCMDC-136602] — lower, 71.1%
- CCOc1cc(C(=O)N[C@@H](Cc2ccccc2)[C@H](O)CNCc2cccc(OC)c2)cc(N2CCCCS2(=O)=O)c1 [TCMDC-134521] — lower, -19.61%
- CCCOc1cccc(C(=O)N[C@@H](Cc2ccccc2)[C@H](O)CNCc2cccc(OC)c2)c1 [TCMDC-136707] — lower, 12.44%
- CC(C)CCCC(C)(C)NC[C@@H](O)[C@H](Cc1ccccc1)NC(=O)c1cccc(OCC2CC2)c1 [TCMDC-136556] — higher, 100.1%
- CCNc1cc(C(=O)N[C@@H](Cc2ccccc2)[C@H](O)CNC(C)(C)Cc2cccc(OC)c2)cc(N2CCCC2=O)c1 [TCMDC-134574] — lower, 1.402%
- O=C(N[C@@H](Cc1ccccc1)[C@H](O)CNCCC(F)(F)F)c1cccc(CCC2CC2)c1 [TCMDC-136611] — lower, -3.968%
- O=C(N[C@@H](Cc1ccccc1)[C@H](O)CNCCC(F)(F)F)c1cccc(OCC2CC2)c1 [TCMDC-136610] — lower, 48.68%
- Clc1ccccc1/C=C/c1cncnc1Nc1ccc2nc(Cc3ccccc3)[nH]c2c1 [TCMDC-138659] — lower, 0.669%
- COc1cc(Nc2ccnc3cc(-c4ccccn4)ccc23)cc(OC)c1OC [TCMDC-138203] — lower, 0.8769%
- c1ccc(-c2cccc(-c3ccccn3)n2)nc1 [TCMDC-123985] — lower, -15.75%
- COc1ccc(-c2ccnc(-c3cccc(-c4ccccn4)n3)c2)cc1 [TCMDC-125008] — higher, 155.4%
- N#Cc1ccc(NC(=NC2Cc3ccccc3C2)Nc2cccc(Cl)c2Cl)c(O)c1 [TCMDC-140223] — lower, -11.72%
- O=C(/C=C/c1ccc(Cl)c(Cl)c1)N1CCC(C(O)CN2CCC(c3c[nH]c4ccccc34)CC2)CC1 (stereo not shown) [TCMDC-134171] — lower, 19.99%
- CS(=O)(=O)Nc1ccc2[nH]cc(C3CCN(CC(O)C4CCN(C(=O)/C=C/c5ccc(Cl)c(Cl)c5)CC4)CC3)c2c1 (stereo not shown) [TCMDC-134176] — lower, 30.58%
- O=C(/C=C/c1cccc(Cl)c1)N1CCC(C(O)CN2CCC3(CC2)CN(C(=O)/C=C/c2cccc(Cl)c2)c2ccccc23)CC1 (stereo not shown) [TCMDC-134543] — lower, 57.97%
- CC(=O)Nc1ccc(CN2CCC(NC(=O)c3ccc(-c4cccc(F)c4)s3)CC2)cc1 [TCMDC-134333] — lower, 6.679%
- CCNc1cc(C(=O)N[C@@H](Cc2cc(F)cc(F)c2)[C@H](O)CNCc2cccc(C(F)(F)F)c2)cc(N2CCCCS2(=O)=O)c1 [TCMDC-134678] — lower, -1.763%
- CC(C)CCNC(=O)[C@@H]1[C@H]2C(=O)N(C3CCCCC3)C(=O)[C@H]2[C@H]2C=C[C@@H]3C(c4ccc(C(C)(C)C)cc4)=NO[C@@H]3N21 [TCMDC-139763] — lower, -31.5%
- Cc1cc(CN2CCCC(OC(c3ccc(F)cc3)c3ccc(F)cc3)C2)ccc1O (stereo not shown) [TCMDC-136168] — lower, 43.13%
- CN(C)CCNc1ncnc2c1[nH]c1ccc(Cl)cc12 [TCMDC-124582] — lower, 1.888%
- CCN(CC)CCNc1nc(C=Cc2ccc(Cl)cc2)nc2cc3ccccc3cc12 [TCMDC-125777] — higher, 86.86%
- CCN(CC)CCNc1ccnc2[nH]c3ccc(Cl)cc3c12 [TCMDC-131832] — lower, 4.266%
- CNC(=O)NC1=NC(C)(C)N(OCc2ccc(Cl)c(Cl)c2)C(NC(=O)NC)=N1 [TCMDC-131694] — lower, 10.36%
- CN(C)Cc1ccc(O)c(-c2ccc(C(C)(C)C)cc2)n1 [TCMDC-124147] — lower, 10.19%
- COc1ccc2nccc([C@@H](O)CN3CCC(NCCNc4cccc(F)c4)CC3)c2c1 [TCMDC-140716] — lower, -36.18%
- COc1ccccc1CCNc1nc(C)cc(N[C@@H](CC(C)C)C(=O)NCc2cccs2)n1 [TCMDC-134806] — lower, 64.45%
- COc1ccccc1CCNc1nc(C)cc(N[C@@H](CC(C)C)C(=O)Nc2ccccc2)n1 [TCMDC-134808] — lower, 19.68%
- COc1ccc(NC(=O)[C@H](CC(C)C)Nc2cc(C)nc(NCCc3ccccc3OC)n2)cc1 [TCMDC-134805] — lower, -9.787%
- Cc1cc(N[C@@H](CC(C)C)C(=O)NCc2cccs2)nc(Nc2ccccc2)n1 [TCMDC-134739] — lower, -4.41%
- COc1ccc(NC(=O)[C@H](CC(C)C)Nc2cc(C)nc(NCCc3cccs3)n2)cc1 [TCMDC-134875] — lower, -27.08%
- Cc1cc(N[C@@H](CC(C)C)C(=O)NCCc2ccccc2)nc(NCCc2cccs2)n1 [TCMDC-134816] — lower, 67%
- Cc1cc(N[C@@H](CC(C)C)C(=O)NCc2cccs2)nc(NCCc2ccc(F)cc2)n1 [TCMDC-134794] — lower, 46.14%
- Cc1cc(N[C@@H](CC(C)C)C(=O)NCc2cccs2)nc(NCCc2ccccc2)n1 [TCMDC-134779] — lower, 68.3%
- Cc1cc(N[C@@H](CC(C)C)C(=O)NCc2cccs2)nc(NCCc2cccs2)n1 [TCMDC-134815] — higher, 136.3%
- Cc1cc(N[C@@H](CC(C)C)C(=O)NCCc2ccccc2)nc(NCc2ccccc2C)n1 [TCMDC-134911] — lower, -9.933%
- Cc1cc(N[C@@H](CC(C)C)C(=O)NCCc2ccccc2)nc(Nc2ccccc2)n1 [TCMDC-134742] — lower, -5.247%
